Bioassay records (PubChem)
proKLK7 act: activates the human kallikrein-7 zymogen. purified proKLK7, EDANS-DABCYL substrate fluorescence; 100% is mature enzyme control, 0% vehicle. activation, % at 7 µM. actives 0.9% (n = 370,000). AID 652039;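 active means activation above the mean of all tested compounds plus 3 SD, computed per campaign excluding outliers beyond control limits, cut at about 13% in these data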
ADAM17 inh: inhibitors of human ADAM17; P78536; recombinant ADAM17, EDANS/DABCYL FRET peptide cleavage; inhibition, % at 6.95 µM; actives 0.83% (n = 370,000); AID 720648;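 active means inhibition above the mean of compounds lying between control limits plus 3 SD, set per campaign, cut at about 8.5% in these data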
Target sequence (P78536 215-824 limits assumed): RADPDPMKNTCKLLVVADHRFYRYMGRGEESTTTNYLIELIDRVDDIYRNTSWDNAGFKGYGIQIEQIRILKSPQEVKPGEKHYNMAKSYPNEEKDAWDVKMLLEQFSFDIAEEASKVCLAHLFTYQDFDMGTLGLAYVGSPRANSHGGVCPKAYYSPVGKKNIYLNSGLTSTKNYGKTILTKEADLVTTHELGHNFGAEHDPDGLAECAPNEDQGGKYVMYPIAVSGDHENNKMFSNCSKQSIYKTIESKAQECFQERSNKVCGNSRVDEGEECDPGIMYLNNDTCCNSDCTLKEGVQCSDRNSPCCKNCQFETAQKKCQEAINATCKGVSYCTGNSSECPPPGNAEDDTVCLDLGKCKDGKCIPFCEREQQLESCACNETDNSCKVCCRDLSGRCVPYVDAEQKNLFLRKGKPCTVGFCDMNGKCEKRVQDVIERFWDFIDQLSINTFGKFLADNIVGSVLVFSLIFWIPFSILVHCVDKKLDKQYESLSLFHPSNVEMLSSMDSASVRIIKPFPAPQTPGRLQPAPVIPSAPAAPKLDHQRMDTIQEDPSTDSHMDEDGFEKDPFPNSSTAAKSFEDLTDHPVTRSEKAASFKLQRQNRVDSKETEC
rRNA inh HTS: selective bacterial rRNA inhibition in E. coli; E. coli WT GFP vs humanized-ribosome RFP mutants, fluorescence, 24 h; stronger effect = lower value; DMSO median 0, no signal -100; AID 720706; GFP signal change (wild-type ribosome), % (test concentration not listed); actives 1.6% (n = 350,000);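 active means significant combined selectivity score with lowered wild-type GFP, culture density cut under 30%, mutant RFP and density less affected; inactive means any of these conditions unmet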
FGF22 binding: FGF22 (human) thermal shift binding; recombinant FGF22 thermal shift, SYPRO orange fluorescence; percent of sucrose octasulfate shift, DMSO zero; activity (Tm shift, normalised), % at 9.99 µM; actives 1.5% (n = 340,000); AID 651658;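 active means mean Tm shift, scaled 0 neutral to 100 positive control, at about 1.3% or above, every replicate too, limit read from the data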
ADAM10 inh: inhibitors of human ADAM10; O14672; recombinant ADAM10, EDANS/DABCYL FRET peptide cleavage, 3 h; inhibition, % at 7 µM; actives 0.62% (n = 370,000); AID 720582;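 active means inhibition above a per-campaign cutoff equal to the mean of compounds falling between control-based bounds plus 3 SD, cut at about 20% in these data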
proKLK7 act conf: proKLK7 activation, confirmation; purified proKLK7, EDANS-DABCYL substrate fluorescence; scaled: vehicle 0, mature enzyme 100; shares compounds with proKLK7 act; activation, % at 7 µM; actives 68% (n = 3,200);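 active means activation, as change over the incubation, above the mean of all tested compounds plus 3 SD, cut at about 13% in these data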
EDANS interfere: counter-screen for kallikrein-7 activators: EDANS-DABCYL optical interference. actives 80% (n = 3,200). activation, % at 7 µM. EDANS-DABCYL substrate fluorescence interference, no enzyme, 4 h; solvent 0%, active enzyme control 100%. shares compounds with proKLK7 act;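 active means activation above the all-compound mean plus 3 SD, ignoring values outside control-based bounds, cut at about 4.8% in these data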;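 further: value is the 4 h activation minus the activation read at time zero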
K7 EDANS ctr: counter-screen for kallikrein-7 activators: EDANS-DABCYL interference, dose response. EC50, µM. shares compounds with proKLK7 act. actives 20% (n = 250). AID 720493. EDANS-DABCYL peptide fluorescence interference, no enzyme;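 active means compounds that raise the fluorescence signal in this interference counterscreen, with EC50 at or below 10 µM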;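 further: intact quenched peptide substrate alone read at 355 nm excitation and 520 nm emission; signal is fluorescence gain from T0 to T4 after four hours at room temperature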
Numbers stand for hits; n = inactive; x = not tested or not shown. A selection: hits, their analogues and other compounds. The true share with any hit is near 3.8%.

SMILES | proKLK7 act | ADAM17 inh | rRNA inh HTS | FGF22 binding | ADAM10 inh | proKLK7 act conf | EDANS interfere | others
O=C(NCCc1ccccc1F)c1ccc(Sc2ccccc2Cl)c([N+](=O)[O-])c1 | n | n | x | x | n | x | x
CCOC(=O)c1ccc(C(=O)OCC)c(NC(=S)Nc2ccc([N+](=O)[O-])cc2OC)c1 | 13 | n | x | x | n | n | 6.9
CC(=O)N(C)C[C@H]1Oc2cc(C#CC3CCCC3)ccc2S(=O)(=O)N([C@H](C)CO)C[C@H]1C | x | x | n | n | x | x | x
C[C@@H]1CN([C@@H](C)CO)C(=O)c2cccc(NC(=O)Nc3ccc4c(c3)OCO4)c2O[C@@H]1CN(C)C | x | x | n | n | x | x | x
Cc1nc2nc(CCNS(=O)(=O)c3ccc(Cl)cc3)cn2nc1C | 23.7 | n | n | n | n | 75.0 | 75.2
COc1ccc2c3c([nH]c2c1)[C@@H](CO)N(C(=O)c1ccccc1)CC31CN(C)C1 | x | x | n | n | x | x | x
O=C(Nc1ccc(Cl)c(Cl)c1)N[C@@H]1CC[C@@H](CCn2cc(C3CC3)nn2)O[C@@H]1CO | x | x | n | n | x | x | x
Nc1nc2nccc(-c3ccc(Cl)cc3)n2n1 | 57 | n | x | x | n | 70 | 85
CN(CC(=O)Nc1ccccc1Br)C(=O)c1sccc1-c1ccccc1 | n | n | x | n | n | x | x
CO[C@H]1CN(C)C(=O)c2cc(NC(=O)Nc3ccc(Cl)c(Cl)c3)ccc2OC[C@H](C)NC[C@H]1C | x | x | n | x | x | x | x
O=C(O)CNC(=O)c1ccccc1F | n | n | x | x | n | x | x
CC[C@]12c3[nH]c4cc(-c5ccco5)ccc4c3CCN1C(=O)[C@@H](CC(=O)NCCCn1ccnc1)C[C@@H]2C(=O)N1CCN(C(=O)C2CC2)CC1 | 68.6 | n | n | n | n | 54.0 | 53.2
Cc1cc(=O)oc2c3c(cc(OCC(=O)N4CCC[C@H]4C(=O)O)c12)OC(C)(C)CC3 | 34.8 | n | x | n | n | 65.6 | 64.5
CCOc1ccc2c(c1)sc1nc(C(=O)OC)cc(=O)n12 | 16.9 | n | x | x | n | 15.3 | 16.4
CCC(=O)Nc1ccc2c(c1)OC[C@H](C)N(CC1CCCCC1)C[C@H](C)[C@@H](OC)CN(C)C2=O | x | x | n | x | x | x | x
COc1cccc(N2CCN(C(=O)c3cc4c(s3)-c3ccccc3OC4)CC2)c1 | 24 | n | n | n | n | n | 21
Cc1nn(-c2ccc(F)cc2)c2sc(C(=O)OC3CCOC3=O)cc12 (stereo unspecified) | 20 | n | x | x | n | 24 | 23
COc1cc(C)cc2oc(=O)c(CC(=O)N3CCN(C(=O)C4COc5ccccc5O4)CC3)c(C)c12 (stereo unspecified) | n | n | n | n | n | x | x
O=C(C[C@@H]1C=C[C@H](NC(=O)c2ccccc2)[C@@H](CO)O1)NCCc1ccncc1 | x | x | n | n | x | x | x
COC(=O)c1cc(=O)nc2sc3cc(OC)ccc3n12 | 28.9 | n | x | x | n | 21.6 | 24.2
CNC(=O)C[C@H]1CC[C@@H]2[C@H](COc3ccc(NC(=O)Nc4c(C)noc4C)cc3C(=O)N2C)O1 | x | x | n | n | x | x | x
CC[C@]12c3[nH]c4cc(-c5ccco5)ccc4c3CCN1C(=O)[C@@H](CC(=O)NCCN1CCOCC1)C[C@@H]2C(=O)N1CCN(C(=O)c2ccco2)CC1 | 88 | n | n | n | n | 64 | 86
CC(=O)c1cc2c(s1)-c1cc(F)ccc1OC2 | 71 | n | n | n | n | 69 | 74
C=C(C)c1cccc(C(C)(C)NC(=O)N2CCOCC2)c1 | n | n | x | x | n | x | x
Nc1nc2ncccc2cc1C(=O)NC1CC1 | 25 | n | n | n | n | 28 | 27
SMILES | proKLK7 act | ADAM17 inh | rRNA inh HTS | FGF22 binding | ADAM10 inh | proKLK7 act conf | EDANS interfere | others
O=C(O)c1ccc(CSc2nc3ccc(NC(=O)c4ccccc4C(=O)O)cc3s2)cc1 | n | n | n | x | n | x | x
CCc1c(C)c2ccc(O)c(CN3CCCC3)c2oc1=O | 38 | n | n | n | n | 59 | 63
C=C(C)Cn1c2ccc(NC(=O)NCCc3cccs3)cc2c(=O)n1C | 26 | n | n | n | n | 19 | 9.8 | K7 EDANS ctr=n
COc1ccc(-c2cc(C(=O)N/N=C/c3cccnc3)c3cc(C)cc(C)c3n2)cc1 | 112 | n | n | n | n | n | n
CCCC(=O)Nc1ccc2c(c1)OC[C@H](C)N(CC1CCCC1)C[C@H](C)[C@@H](OC)CN(C)C2=O | x | x | n | n | x | x | x
CCC(C)c1ccc(C(C)NC(=S)NCc2ccc(F)cc2)cc1 (stereo unspecified) | n | n | n | n | n | x | x
Cc1cc2c(C)cc(=O)oc2c2c1NCCC2 | 68 | n | n | n | n | 62 | 63
CN1CCN(C(=O)C[C@H]2C[C@H]3c4cc(NC(=O)c5ccc6c(c5)OCO6)ccc4O[C@H]3[C@H](CO)O2)CC1 | x | x | n | n | x | x | x
CCC1(CC)Cc2ccccc2-c2nc(NCCO)[nH]c(=O)c21 | 25 | n | x | x | n | n | n
Cc1cc2[nH]c(=O)c(=O)[nH]c2cc1S(=O)(=O)NC1CCC(C)CC1 (stereo unspecified) | 15 | n | n | n | n | n | 4.1
COc1ccc(-c2cc(=O)oc3c(C)c(O)c(CN(C)C)cc23)cc1 | 13.8 | n | x | x | n | n | n
O=c1ccc2cc3c4c(c2o1)CCCN4CCC3 | 89 | n | n | n | n | 67 | 73
CCOC(=O)N1CCN(C(=O)c2cc3c(s2)-c2ccccc2OC3)CC1 | 32 | n | n | n | n | n | n
CCNC(=S)Nc1ccc2c(c1)c(=O)n(C)n2CC=C(C)C | 46 | n | n | n | n | 31 | 33
O=C(Cc1ccccc1)NNC(=O)Nc1cccc(Cl)c1 | n | n | x | x | n | x | x
CN1C(=O)c2cc(NC(=O)Cc3cccs3)ccc2OC[C@H]2O[C@H](CC(=O)NCC3CC3)CC[C@H]21 | x | x | n | n | x | x | x
Cc1oc2c(CN3CCCC3)c(O)ccc2c(=O)c1Oc1ccccc1Br | 83 | n | x | x | n | 56 | 76
